Source: the supplement of paper PMC13380429

System: Vero E6 infected with SARS-CoV-2
Test: inhibition of SARS-CoV-2 cytopathic effect; higher = more antiviral protection, active = above 15
Conditions: 48 h

Measured: inhibition of SARS-CoV-2 cytopathic effect

CCCN1CCC[C@@H]2Cc3n[nH]cc3C[C@H]21 [quinpirol-(-)]
inactive: 1 nM -2.17% | 8.33 nM 2.95% | 100 nM 0.48% | 833.33 nM -2.24% | 10000 nM -0.87%

CCCC(C)NC(=O)c1ccc(Cl)c(Cl)c1 (stereo not given)
inactive: 1 nM 1.38% | 8.33 nM 1.88% | 100 nM 1.26% | 833.33 nM -2.38% | 10000 nM -1.56%

Cc1c2oc3c(C)ccc(C(=O)N[C@@H]4C(=O)N[C@@H](C(C)C)C(=O)N5CCC[C@H]5C(=O)N(C)CC(=O)N(C)[C@@H](C(C)C)C(=O)O[C@@H]4C)c3nc-2c(C(=O)N[C@@H]2C(=O)N[C@@H](C(C)C)C(=O)N3CCC[C@H]3C(=O)N(C)CC(=O)N(C)[C@@H](C(C)C)C(=O)O[C@@H]2C)c(N)c1=O [actinomycin-d]
inactive: 1 nM -0.33% | 8.33 nM 1.99% | 100 nM 0.83% | 833.33 nM -8.47% | 10000 nM -14.8%

CN1CCCC(CN2c3ccccc3Sc3ccccc32)C1 (stereo not given) [mepazine]
inactive: 1 nM -2.3% | 8.33 nM 3.28% | 100 nM 3.56% | 833.33 nM -2.75% | 10000 nM 5.75%

CO[C@@H](C)Cn1c(=O)n(C)c2cnc3ccc(-c4cncc(C(C)(C)O)c4)cc3c21
inactive: 1 nM 0.62% | 8.33 nM 2.32% | 100 nM -0.9% | 833.33 nM -3.02% | 10000 nM -17.6%

COc1cccc2c1C(=O)c1c(O)c3c(c(O)c1C2=O)C[C@@](O)(/C(CO)=N/NC(=O)CCCCCN1C(=O)C=CC1=O)C[C@@H]3O[C@H]1C[C@H](N)[C@H](O)[C@H](C)O1 [aldoxorubicin]
inactive: 1 nM -2.6% | 8.33 nM -0.32% | 100 nM 0.6% | 833.33 nM 4.67% | 10000 nM -1.37%

Nc1ccc(S(=O)(=O)Nc2cnc3ccccc3n2)cc1 [sulfaquinoxaline]
inactive: 1 nM -0.58% | 8.33 nM 1.74% | 100 nM -1.77% | 833.33 nM -2.18% | 10000 nM 1.39%

Cc1ccc(CC2(O)CCN(CCOc3ccc(O)cc3)CC2)cc1
inactive: 1 nM -5.34% | 8.33 nM 1.47% | 100 nM 3.16% | 833.33 nM -0.31% | 10000 nM 1.64%

Oc1cc(O)c2c(c1)O[C@H](c1ccc(O)c(O)c1)[C@H](O)[C@H]2c1c(O)cc(O)c2c1O[C@H](c1ccc(O)c(O)c1)[C@H](O)C2 [procyanidin-B-2]
inactive: 1 nM 2.26% | 8.33 nM 3.77% | 100 nM 2.22% | 833.33 nM 2.06% | 10000 nM -0.73%

CNCc1ccc(-c2[nH]c3cc(F)cc4c3c2CCNC4=O)cc1 [rucaparib]
inactive: 1 nM 1.82% | 8.33 nM 5.76% | 100 nM 7.61% | 833.33 nM 5.18% | 10000 nM 0.16%

C#C[C@]1(O)CC[C@H]2[C@@H]3CCC4=CC(=O)CC[C@@H]4[C@H]3CC[C@@]21CC [norgestrel]
inactive: 1 nM -2% | 8.33 nM -0.115% | 100 nM 2.25% | 833.33 nM -0.065% | 10000 nM 0.025%

CC(C)OC(=O)CNC(=O)[C@H](CS)NC(=O)CC[C@H](N)C(=O)O [glutathione-monoisopropyl-ester]
inactive: 1 nM -0.48% | 8.33 nM 2.43% | 100 nM -0.65% | 833.33 nM 0.55% | 10000 nM 2.32%

Cc1ccc2c(c1)c1c(n2CCc2ccc(C)nc2)CCN(C)C1 [latrepirdine]
inactive: 1 nM 1.25% | 8.33 nM -0.5% | 100 nM -0.92% | 833.33 nM 0.73% | 10000 nM 0.87%

CN(C)CCCSC(=N)N [dimaprit]
inactive: 1 nM 0.47% | 8.33 nM 0.92% | 100 nM -0.82% | 833.33 nM -1.15% | 10000 nM 2.17%

COc1cc2c(c(OC)c1OC)-c1c(cc3c(c1OC)OCO3)CC(C)C(C)C2 (stereo not given) [schisandrin-B]
inactive: 1 nM -1.41% | 8.33 nM -0.34% | 100 nM -0.03% | 833.33 nM -1.73% | 10000 nM -1.42%

O=C(Nc1cc(C(F)(F)F)cc(C(F)(F)F)c1)c1cc(Cl)ccc1O [IKK-2-inhibitor-V]
inactive: 1 nM -4.92% | 8.33 nM -2.65% | 100 nM 1.55% | 833.33 nM 10.7% | 10000 nM 4.63%
